Bioassay records: PubChem, several laboratories
UBC9 SUMO inh: inhibitors of human SUMOylation (UBC9); P63279; HTRF SUMOylation assay, SAE1/SAE2 + UBC9, in vitro; inhibition, % at 35 µM; actives 0.36% (n = 290,000); in the data active = inhibition above about 50%, passing the limit was not always enough
Target sequence (P63279 whole entry, looked up): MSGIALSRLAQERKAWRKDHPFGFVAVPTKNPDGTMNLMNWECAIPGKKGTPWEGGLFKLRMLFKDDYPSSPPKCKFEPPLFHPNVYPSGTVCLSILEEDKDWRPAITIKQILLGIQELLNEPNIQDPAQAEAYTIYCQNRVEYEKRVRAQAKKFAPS
GRIN3A LBD mod: NR3A (human) ligand-binding domain modulation; NR3A LBD differential scanning fluorimetry, Tm shift; 0% = protein alone, 100% = glycine-bound protein; Tm shift relative to glycine control, % at 25 µM; actives 2.5% (n = 340,000); AID 1259313;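 active = melting temperature shift of at least 10% of the positive control shift, at one fixed dose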
UBC13 inh: inhibitors of human UBC13 polyubiquitin chain formation | actives 0.47% (n = 330,000) | TR-FRET | inhibition, % at 20 µM | AID 485273 | P61088; in the data active = inhibition above about 45%, passing the limit was not always enough
Target sequence (P61088 whole entry, looked up): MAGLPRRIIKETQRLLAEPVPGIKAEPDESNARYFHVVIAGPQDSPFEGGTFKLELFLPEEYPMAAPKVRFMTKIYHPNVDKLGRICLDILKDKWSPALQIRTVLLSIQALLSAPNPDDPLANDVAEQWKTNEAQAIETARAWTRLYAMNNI
sPLA2-III inh: Inhibits HGIII-sPLA2 liposome hydrolysis, primary screen; QFRET BODIPY PC-A2 liposome hydrolysis, fluorescence; inhibition, % at 12.2 µM; actives 0.56% (n = 370,000);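 active = inhibition above mean plus 3 SD of compounds lying within the high and low control bounds, cut at about 19% in these data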;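 note: 0% = median of test compound wells and 100% = no enzyme DMSO wells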
Numbers without * were called inactive. Compounds with a hit are over-represented: about 3.3% of the library has one in this group of screens.

Screening O=C(NCc1ccccc1Cl)c1ccccc1Oc1ccccc1 returned UBC9 SUMO inh -16, GRIN3A LBD mod 11*, UBC13 inh -5 and sPLA2-III inh -3.
Screening CSc1cccc(NC(=O)Nc2ccc(Cl)cc2)c1 returned UBC9 SUMO inh 22, GRIN3A LBD mod 29*, UBC13 inh 6 and sPLA2-III inh -28.
For CCNC(=O)c1ccc(CSc2nc3ccccc3s2)cc1 the results were UBC9 SUMO inh -1, GRIN3A LBD mod 33*, UBC13 inh -9 and sPLA2-III inh -10.
`c1ccc(-c2cn3c(n2)-c2ccccc2C3)cc1` gave UBC9 SUMO inh 4, GRIN3A LBD mod 13*, UBC13 inh 8 and sPLA2-III inh 0.
CCOc1ccccc1C(=O)Nc1ccc(NC(=O)c2ccccc2)cc1 was read as UBC9 SUMO inh 18, GRIN3A LBD mod 17*, UBC13 inh -5 and sPLA2-III inh 3.
Screening Cc1cccn2c(=O)c(C=O)c(N3CC(C)OC(C)C3)nc12 (configuration not stated) returned UBC9 SUMO inh 7, GRIN3A LBD mod 0, UBC13 inh 7 and sPLA2-III inh 6.
`COC(=O)[C@]1(Cc2ccccc2)N[C@H](CN(C)S(=O)(=O)c2ccc(F)cc2)[C@@H]2C(=O)N(C)C(=O)[C@@H]21` gave GRIN3A LBD mod 0, UBC13 inh 8 and sPLA2-III inh -2.
`O=S(=O)(Nc1ccc(O)c2ccccc12)c1ccc(Br)cc1` gave UBC9 SUMO inh 86* and UBC13 inh -23.
`O=S(=O)(c1ccc(NC(=S)NN=C(Cc2ccccc2)Cc2ccccc2)cc1)N1CCOCC1` gave UBC9 SUMO inh 6, GRIN3A LBD mod -6, UBC13 inh -27 and sPLA2-III inh -8.
For CN1C(=O)c2cc(NC(=O)Nc3ccccc3)ccc2OC[C@H]2O[C@@H](CC(=O)N[C@H]3CCN(Cc4ccccc4)C3)CC[C@@H]21 the results were sPLA2-III inh -26.
For CC(C)(C)c1cc(NC(=O)c2ccc(OC3CCCC3)cc2)no1 the results were UBC9 SUMO inh -11, GRIN3A LBD mod 15*, UBC13 inh 5 and sPLA2-III inh 3.
Cc1nc(-c2cccc(NC(=O)c3ccc(Br)o3)c2)cs1 was read as UBC9 SUMO inh 8, GRIN3A LBD mod 5, UBC13 inh -3 and sPLA2-III inh -9.
O=C(N/N=C\c1c(O)ccc2ccccc12)c1cncc(Br)c1 was read as UBC9 SUMO inh -15, GRIN3A LBD mod 0, UBC13 inh -69 and sPLA2-III inh 13.
Screening O=C(Nc1ccccc1)NC1CCCCCCC1 returned GRIN3A LBD mod -2, UBC13 inh 0 and sPLA2-III inh -11.
Screening Oc1ccccc1C=NNc1nc2ccccc2s1 returned GRIN3A LBD mod 31* and sPLA2-III inh -11.
For NS(=O)(=O)c1cccc(NC(=O)c2ccc(NS(=O)(=O)c3cccc([N+](=O)[O-])c3)cc2)c1 the results were GRIN3A LBD mod 30*, UBC13 inh -1 and sPLA2-III inh -11.
For Cc1nc2ccc(NC(=O)c3ccccc3)cc2s1 the results were UBC9 SUMO inh 20, GRIN3A LBD mod -27, UBC13 inh 0 and sPLA2-III inh 14.
`CC(C)c1ccc2c(c1)CCC1C(C)(CN)CCCC21C` (configuration not stated) gave UBC9 SUMO inh -16, GRIN3A LBD mod -1 and sPLA2-III inh 19.
Screening O=C(CN(c1cccc(Cl)c1)S(=O)(=O)c1ccc(Cl)cc1)N1CCc2ccccc2C1 returned UBC9 SUMO inh 1, GRIN3A LBD mod 11*, UBC13 inh -3 and sPLA2-III inh 15.
`COc1ccc(C(=O)O/N=C(\N)c2ccc(Cl)cc2)cc1` gave UBC9 SUMO inh 4, GRIN3A LBD mod 21*, UBC13 inh 8 and sPLA2-III inh 10.
COc1ccc(Nc2nc(-c3ccccc3)nc3ccccc23)cc1S(=O)(=O)N1CCOCC1 was read as UBC9 SUMO inh 16, GRIN3A LBD mod 11*, UBC13 inh 23 and sPLA2-III inh 4.
N#Cc1cccc(NC(=O)c2ccccc2C(=O)O)c1 was read as UBC9 SUMO inh -4, GRIN3A LBD mod -1, UBC13 inh 4 and sPLA2-III inh 1.
For Cc1ccc(C(=O)OCC(=O)NCc2ccco2)cc1 the results were UBC9 SUMO inh 7, GRIN3A LBD mod 10*, UBC13 inh -12 and sPLA2-III inh 0.
`O=C(Nc1cccc(Cl)c1)c1ccc(S(=O)(=O)NCC2CCCO2)cc1` (configuration not stated) gave UBC9 SUMO inh 2, GRIN3A LBD mod 21*, UBC13 inh 10 and sPLA2-III inh -8.
For CCOC(=O)[C@]12CCCC=C1N(Cc1ccc(OC)cc1)C(=O)[C@@H]2CC(=O)N1CCC(c2ccccc2)CC1 the results were sPLA2-III inh 2.
For COc1ccc(OC)c2c1sc(=NC(=O)c1ccco1)n2C the results were UBC9 SUMO inh 12, GRIN3A LBD mod 16*, UBC13 inh 37 and sPLA2-III inh -1.
